Screening results (PubChem)
This is a sample that favours compounds with a hit; in the whole collection about 9.4% have one here.
NPC1 promoter act: activators of NPC1 promoter; Potency, µM (doses to about 9.22 µM), for the others: at the top dose activation, actives largely listed as activators; actives 2.4% (n = 320,000); AID 485313; Huh7 NPC1 promoter luciferase reporter, 24 h; further: % of control where 0% means no effect; nearly all actives have a fitted effect of over 60% in size
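Huh7 reporter cells (NPC1 promoter driving luciferase) are dosed with compound for 24 h at 37 °C, 5% CO2; luciferase detection reagent is then added and luminescence measured after 10 min at ambient temperature.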
ELG1 repair inh: ELG1-dependent DNA repair inhibition. HEK293T ELG1-luciferase reporter, luminescence, 16 h; DNA damage induced by 5-fluorouridine. Potency, µM (doses to about 46.1 µM), for the others: at the highest dose activity change, negative = inhibition, hits mostly inhibitors. actives 2.3% (n = 330,000); further: on the % scale 0 is the no-effect control and ±100 the full control effect; nearly all actives have a fitted effect of over 55% in size
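5-Fluorouridine DNA damage + compound/DMSO, 2,000 cells/well, 16 h, 37 °C/5% CO2. ONE-Glo, 30 min RT, luminescence. Readout = decrease in reporter signal.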
FLuc modulator: counter-screen for miR-21 project: firefly luciferase inhibitors or activators; P08659; Potency, µM (titrated, usually from 57.5 µM), without a hit: at the highest dose activity change, negative = inhibition, actives largely listed as inhibitors; actives 6.9% (n = 360,000); purified FLuc, Km substrates, luminescence inhibition;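 further: plate controls were vehicle for no effect and reference inhibitor for full effect; nearly all actives have a fitted effect of over 55% in size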
Target sequence (P08659 whole entry, looked up): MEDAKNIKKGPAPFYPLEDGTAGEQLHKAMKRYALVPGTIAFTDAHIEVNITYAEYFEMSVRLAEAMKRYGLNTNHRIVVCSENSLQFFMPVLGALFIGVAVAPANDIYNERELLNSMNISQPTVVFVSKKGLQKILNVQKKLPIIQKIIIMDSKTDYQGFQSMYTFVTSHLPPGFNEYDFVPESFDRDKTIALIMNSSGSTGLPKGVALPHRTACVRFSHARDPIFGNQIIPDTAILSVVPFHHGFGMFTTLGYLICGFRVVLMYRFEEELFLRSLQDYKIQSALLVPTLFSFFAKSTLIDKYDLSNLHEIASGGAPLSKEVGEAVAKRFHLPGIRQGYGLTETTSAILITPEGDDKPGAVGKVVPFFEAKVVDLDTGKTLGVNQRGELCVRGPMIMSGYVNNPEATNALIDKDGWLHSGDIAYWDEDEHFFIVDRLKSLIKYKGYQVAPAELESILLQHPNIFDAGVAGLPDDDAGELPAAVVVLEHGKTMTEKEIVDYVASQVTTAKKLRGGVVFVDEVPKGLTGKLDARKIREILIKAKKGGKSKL
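Purified P. pyralis luciferase (10nM final) with 10uM D-luciferin and 10uM ATP (Km levels) in 50mM Tris acetate pH 7.5, 10mM Mg acetate, 0.01% Tween-20, 0.05% BSA; qHTS 6-point titration, ~60 µM downward; luminescence read.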
Rab9 prom act: activators of Rab9 promoter; Potency, µM (highest dose often 9.22 µM), without a hit: top-dose activation, negative = inhibition, actives largely listed as activators; actives 2.8% (n = 320,000); Huh7 Rab9 promoter-luciferase reporter, luminescence, 24 h; further: % of control where 0% means no effect; nearly all actives have a fitted effect of over 60% in size
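Huh7 reporter line, Rab9 promoter upstream of luciferase. Compound exposure 24 h at 37 °C in reduced-serum medium with 10% FBS. Read-out: luminescence.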
ELG1 genotox: inducers of genotoxicity in HEK293T ELG1-luciferase cells | HEK293T ELG1-luciferase reporter, luminescence, 16 h | Potency, µM (doses to about 46 µM), for inactives: top-dose activity change, positive = activation, usual class: activators | actives 1.3% (n = 330,000); further: % of control where 0% means no effect; nearly all actives have a fitted effect of over 60% in size
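ELG1-luciferase HEK293T cells, 2,000/well; compound pinned in; 16 hr, 37 °C, 5% CO2; ONE-Glo, 30 min RT; luminescence on CCD imager.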
SMN2 splice enh: increases expression of the SMN2 splice variant | Potency, µM (series often up to 46.1 µM), for the others: at the highest dose activity change, positive = activation, most hits filed as activators | HEK293 SMN2-luciferase splicing reporter, luminescence, 30-36 h | actives 2.8% (n = 210,000) | AID 1458; further: % of control where 0% means no effect; nearly all actives have a fitted effect of over 55% in size
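qHTS luciferase splicing reporter: luminescence rises when SMN2 exon 7 is included in transfected HEK293 cells. Compound exposure lasted 30-36 h at 37C, with 4.5 mM final sodium butyrate as control, followed by a ONE-Glo read.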
Starred values were filed as active, the others as inactive; ? = inconclusive; · = not tested or not shown; [ ] = remark or other dose. The call rests on the fitted dose curve; in most records, active means well fitted curve in the direction sought with a large enough effect; inconclusive means small, poorly fitted or top-dose-only effect, or another doubt; inactive means no such curve, though single readings can be large; an effect the other way counts as inactive or inconclusive. Potency means the concentration at half of the fitted maximal effect.

SMILES	NPC1 promoter act	ELG1 repair inh	FLuc modulator	Rab9 prom act	ELG1 genotox	SMN2 splice enh
O=C(C1CC(c2ccc(Cl)c(Cl)c2)=NO1)N1CCC2(CC1)OCCO2 (configuration not stated)	2.2µM*	?	15µM*	2µM*	7.3µM*	13µM*
CN1C(=O)/C(=C\c2ccc(N3CCCCC3)o2)C(=O)NC1=S	2.5µM*	?	8.5µM*	1.6µM*	5.8µM*	7.1µM*
COCCCNC(=O)c1c(N)n(Cc2ccco2)c2nc3ccccc3nc12	-1%	?	-10%	-6%	-6%	·
COC(=O)C1=C(C)NC(C)=C(C(=O)OC)C1c1ccccc1[N+](=O)[O-]	-19%[46.1 µM]	10µM*	-5%	-24%[46.1 µM]	-6%	-59%
Clc1cccc(/C=N\Nc2nccs2)c1	?	?	13µM*	?	21µM*	25%
CN1CCN(c2ccc([N+](=O)[O-])c3no[n+]([O-])c23)CC1	-32%	3.3µM*	?	-46%	-13%	·
CC(=O)N1CCc2cc(S(=O)(=O)N3CCN(c4ccc(C)cc4)C(C)C3)ccc21 (configuration not stated)	·	·	-9%	·	·	-31%
C[C@H]1CCC[C@H](O)CCCCCc2cc(O)cc(O)c2C(=O)O1	2%	7.3µM*	3%	6%	-38%	-47%
COc1ccc2cc1Oc1ccc(cc1)CC1c3cc(c(OC)cc3CCN1C)Oc1c(OC)c(OC)cc3c1C(C2)N(C)CC3 (configuration not stated)	·	·	·	·	·	-21%
Cc1ccccc1-n1c(O)c(/C=N/NC(=O)c2ccccc2O)c(=O)[nH]c1=S	17%	?	11µM*	23%	17%	·
C=C(C)c1ccccc1 (tested in a mixture with another compound)	·	·	·	·	·	-5%[9.22 µM]
Cc1ccccc1[N+](=O)[O-]	1%	22%	0%	5%	1%	10%
Cn1c(O)c(C2=NNC(c3ccc(Cl)cc3)C2)c(=O)n(C)c1=O (configuration not stated)	1%	?	9.5µM*	2%	-1%	·
O=C(c1ccccc1)[C@H]1[C@H](c2ccccc2[N+](=O)[O-])N1C1CCCCC1 (some centres not stated)	·	·	·	·	·	1%[9.22 µM]
COCCNC(=O)c1c(N)n(CCC(C)C)c2nc3ccccc3nc12	-2%	5.8µM*	-2%	4%	-9%	-3%
COc1cc(/C=N/NC(=O)CN2CCCCC2)ccc1OCc1ccccc1	-2%	?	12µM*	-2%	?	?
NNc1nncn1N	·	·	·	·	·	-14%[9.22 µM]
O=C1NC(=O)C(CCc2ccncc2)(Cc2cccc(Cl)c2Cl)C(=O)N1c1ccc(Br)cc1 (configuration not stated)	-25%	16µM*	1%	-29%	-5%	1%
Cc1ccc(S(=O)(=O)N(C)CCCC(=O)N2CCN(c3ccccn3)CC2)cc1	-3%	18µM*	0%	-6%	-17%	-27%
O=C(N/N=C/c1c(O)n(-c2ccccc2)c(=S)[nH]c1=O)c1ccccc1	0%	?	?	2%	6%	·
Cc1cnn(-c2cc(Oc3ccccc3)ncn2)c1	?	?	17µM*	?	1.5µM*	·
Cc1ccc(N)c(N)c1	-3%	?	5.4µM*	-1%	?	3.5µM*
CNC(=O)Oc1ccc(-c2cn3cc(C)ccc3n2)cc1	0.35µM*	?	0.34µM*	0.32µM*	?	1.8µM*
O=C(O)CCC(=O)NCCC1=c2ccccc2=N/C1=C\c1c(O)n(Cc2ccc(F)cc2)c(=S)[nH]c1=O	-5%	?	11µM*	-4%	5%	·
CCOC(=O)C1CCN(Cc2c(F)cccc2Cl)CC1	1%	12%	7%	-10%	-3%	?
SMILES	NPC1 promoter act	ELG1 repair inh	FLuc modulator	Rab9 prom act	ELG1 genotox	SMN2 splice enh
Cc1nc2c(=O)n(C)c(=O)nc-2n(C)n1	-42%	1.8µM*	0%	-35%	-14%	-75%
NC(=O)c1ncn(C2OC(CO)C(O)C2O)n1 (configuration not stated)	·	·	·	·	·	16µM*
O=C(Oc1ccc2ccc(OC(=O)N3CCCCCC3)cc2c1)N1CCCCCC1	15%	?	13µM*	13%	?	-36%
C=CC=O	·	·	·	·	·	-2%
CC1(C)N=C(N)N=C(N)N1c1cccc(C(=O)Nc2ccc(S(=O)(=O)F)cc2)c1	·	·	·	·	·	3%[9.22 µM]
CCOc1ccc(OC(=O)c2ccc3c(=O)n4c(nc3c2)CCC4)cc1	-1%	-3%	12µM*	-3%	-4%	·
COc1ccc(NC(=O)CCOc2cc(C)ccc2C)cc1S(=O)(=O)N1CCCCC1	·	23µM*	·	·	-8%	·
CCc1cc2c(=O)n(C(C)C(=O)OC3CCCCC3)cnc2s1 (configuration not stated)	?	?	15µM*	?	9.2µM*	11µM*
C=CCS(=O)(=O)N1CCC(CCOc2ccccc2)(C(=O)OCC)CC1	0%	?	2%	-2%	-7%	·
Cc1ccc(N2C(=O)NC(=O)/C(=C/c3ccc(-c4ccc(C(=O)O)c(Cl)c4)o3)C2=O)cc1	-3%	4%	11µM*	-2%	-11%	6%
CCCc1cc(=O)oc2c3c(cc(OCC(=O)N4CCC[C@H]4C(=O)O)c12)OC(C)(C)CC3	-2%	?	4%	-7%	5%	·
COc1ccc(C=O)cc1OC	·	·	·	·	·	-1%
CCN(CC)S(=O)(=O)c1cc(NC(=O)C(C)N2CC=C(c3ccccc3)CC2)ccc1C (configuration not stated)	-7%	15µM*	2%	-6%	2%	-60%
ClC(Cl)(Cl)C(Cl)(Cl)Cl	·	·	·	·	·	21%
CCCOC(=O)[C@@H]1[C@@H](C(=O)O)[C@H]2CC[C@@H]1O2	·	·	·	·	·	-6%[9.22 µM]
COc1cc(C(C)=O)ccc1OCc1cc(C(=O)N(C)CCC2CCCCO2)no1 (configuration not stated)	2.2µM*	?	6.7µM*	1.6µM*	?	·
O=C(Nc1ccc2c(c1)OCO2)c1cccn(Cc2ccccc2)c1=O	·	·	17µM*	·	·	·
CN1C[C@H](C(=O)N[C@@]2(C)O[C@@]3(O)[C@H]4CCCN4C(=O)[C@@H](Cc4ccccc4)N3C2=O)C=C2c3cccc4[nH]cc(c34)C[C@@H]21	·	·	·	·	·	-3%[9.22 µM]
C=CC1CC=CCC1 (configuration not stated)	·	·	·	·	·	-1%
O=C(Nc1nc2ccccc2s1)c1cccn(Cc2ccccc2)c1=O	·	·	0.76µM*	·	·	·
O=C(Oc1ccc(-c2nnco2)cc1)N1CCCCC1	8%	?	7%[2.3 µM]	22%	10%	·
CCOC(=O)c1ccccc1N	·	10%	·	·	0%	-7%
O[N+]1=CC=CCC1=S.On1ccccc1=S.[Zn]	·	·	·	·	·	-89%
O=NN(CCO)CCO	·	·	·	·	·	1%
